This passage reports Potency and viability results from PubChem BioAssay (NCATS).

A short description of assay [1]: Quantitative High-Throughput drug screen in 47 multiple myeloma cell lines against the NCATS MIPE library collection: MM1S_ATCC cell viability assay (AID 1918980). Further: nearly all actives have a fitted effect of over 45% in size. Summed up: (§1)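 ATP-based CellTiter-Glo luminescence after 48 h drug exposure (37 °C, 5% CO2) of 500 myeloma cells per well. DMSO-only wells set 100% viability, media-only wells 0%; MIPE 4.0 library added by pin tool.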

Assay [2] is described as follows: Quantitative High-Throughput drug screen in 47 multiple myeloma cell lines against the NCATS MIPE library collection: MM1R_ATCC cell viability assay (AID 1918981). Further: nearly all actives have a fitted effect of over 35% in size. Summed up: as §1
A short description of assay [3]: Quantitative High-Throughput drug screen in 47 multiple myeloma cell lines against the NCATS MIPE library collection: LP1_DSMZ cell viability assay (AID 1918982). Further: nearly all actives have a fitted effect of over 35% in size. Summed up:
as §1

A short description of assay [4]: Quantitative High-Throughput drug screen in 47 multiple myeloma cell lines against the NCATS MIPE library collection: KMS28PE_JCRB cell viability assay (AID 1918983). Further: nearly all actives have a fitted effect of over 35% in size. Summed up: as §1
The nature of assay [5]: Quantitative High-Throughput drug screen in 47 multiple myeloma cell lines against the NCATS MIPE library collection: L363_DSMZ cell viability assay (AID 1918984). Further: nearly all actives have a fitted effect of over 40% in size. Summed up:
as §1

Assay [6] is described as follows: Quantitative High-Throughput drug screen in 47 multiple myeloma cell lines against the NCATS MIPE library collection: KMS34_JCRB cell viability assay (AID 1918985). Further: nearly all actives have a fitted effect of over 40% in size. Summed up: as §1
The nature of assay [7]: Quantitative High-Throughput drug screen in 47 multiple myeloma cell lines against the NCATS MIPE library collection: OCIMY7_PLB cell viability assay (AID 1918987). Further: nearly all actives have a fitted effect of over 65% in size. As to conditions: OCI-MY7 myeloma viability, CellTiter-Glo ATP, 48 h; viability (% of DMSO): at 45.8 µM (top of the series). Summed up:
as §1
On the technique in general: ATP-based viability assays read luminescence as a measure of living cells.

Assay [8] can be described thus: Quantitative High-Throughput drug screen in 47 multiple myeloma cell lines against the NCATS MIPE library collection: OPM1_PLB cell viability assay (AID 1918989). Further: nearly all actives have a fitted effect of over 40% in size. Summed up: as §1
Assay [9] is described as follows: Quantitative High-Throughput drug screen in 47 multiple myeloma cell lines against the NCATS MIPE library collection: SKMM1_PLB cell viability assay (AID 1919863). Further: nearly all actives have a fitted effect of over 35% in size. As to conditions: SKMM1 myeloma viability, CellTiter-Glo ATP, 48 h; viability: hits give low values. Summed up:
as §1

A short description of assay [10]: Quantitative High-Throughput drug screen in 47 multiple myeloma cell lines against the NCATS MIPE library collection: OCIMY5_PLB cell viability assay (AID 1918988). Further: nearly all actives have a fitted effect of over 65% in size. Summed up:
as §1

The structures appear in SMILES notation. Records with an inconclusive call do not appear. A number with no mark means an inactive call. Activity calls are given as the source filed them. The call rests on the fitted dose curve; in most records, active means well fitted cell-killing curve with a large enough effect; inconclusive means small, poorly fitted or top-dose-only effect, or effect the other way; inactive means no such curve, though single readings can be large or run the other way.
Potency means the concentration at half of the fitted maximal effect.

As to `C[C@@H]1CC[C@@]2(OC1)OC1CC3C4CC=C5CC(O)CCC5(C)C4CCC3(C)C1[C@@H]2C` (some centres not stated), the Potency entry in assay [1], in assay [2], in assay [3], in assay [4], in assay [5] and in [6] was “inactive” in each case. Besides, the Potency result in [7] and in [8] was “inactive” in each case. The viability in assay [9] was 155%.

Regarding `CC(=O)[C@]1(O)Cc2c(O)c3c(c(O)c2[C@@H](O[C@H]2C[C@H](N)[C@@H](O)[C@H](C)O2)C1)C(=O)c1ccccc1C3=O`, the Potency in assay [1] was 16.6 nM (active); in [2], 52.6 nM (active); in assay [3] it was 1320 nM (active); in assay [4], 187 nM (active); in [5], 1320 nM (active); in assay [6], 235 nM (active). The Potency in assay [7] is 166 nM (active); in [10], 132 nM (active); in [8], 418 nM (active); in [9], 187 nM (active).

`COc1cccc2c1C(=O)c1c(O)c3c(c(O)c1C2=O)C[C@@](O)(C(=O)CO)C[C@H]3O[C@H]1C[C@H](N)[C@H](O)[C@H](C)O1`: the Potency is 20.9 nM (active) in assay [1]; 20.9 nM (active) in assay [2]; 74.3 nM (active) in [3]; 166 nM (active) in assay [4]; 743 nM (active) in assay [5]; 235 nM (active) in [6]. Further, the Potency in [7] is 166 nM (active); in [10], 166 nM (active); in [8] it was 526 nM (active); in assay [9] it was 209 nM (active).

In the case of `C[C@H](NC(=O)C(C#N)=Cc1cccc(Br)n1)c1ccccc1`, the Potency was 8330 nM (active) in assay [1]; 2090 nM (active) in [2]; 5900 nM (active) in assay [3]; 3720 nM (active) in [4]; 11800 nM (active) in assay [5]; 7430 nM (active) in [6]. Moreover, the Potency is 743 nM (active) in [7], 2640 nM (active) in [10], 2090 nM (active) in assay [8] and 3720 nM (active) in assay [9].

For `Nc1nc(N)c2nc(-c3cccc(O)c3)c(-c3cccc(O)c3)nc2n1`, the Potency in [1] was 14800 nM (active); in assay [2] it was 18700 nM (active); in [3], 23500 nM (active); in [4], 26400 nM (active); in assay [5] it was 3720 nM (active); in assay [6], 14800 nM (active). Moreover, the Potency is 372 nM (active) in assay [7], 18700 nM (active) in assay [10] and 9350 nM (active) in [8].

Turning to `CCc1ccc(C(=O)Nc2cc(CN3CCN(C)CC3)cc(C(F)(F)F)c2)cc1C#Cc1cnc2ccnn2c1`, the Potency in assay [1] was 16600 nM (active); in assay [2], 18700 nM (active); in assay [3], 16600 nM (active); in [4], 16600 nM (active); in [5] it was 6620 nM (active); in assay [6], 10500 nM (active). Besides, the Potency in assay [7] is 1870 nM (active); in assay [10], 1870 nM (active); in [8] it was 7430 nM (active); in assay [9], 16600 nM (active).

As for `COc1cccc2c1C(=O)c1c(O)c3c(c(O)c1C2=O)C[C@@](O)(C(=O)CO)C[C@@H]3O[C@H]1C[C@H](N)[C@@H](O)[C@H](C)O1`, the Potency in assay [1] is 66.2 nM (active); in [2] it was 118 nM (active); in [3], 1870 nM (active); in assay [4] it was 526 nM (active); in assay [5], 1870 nM (active); in [6], 743 nM (active). Also, the Potency in assay [10] was 526 nM (active); in [8] it was 743 nM (active); in assay [9], 935 nM (active).

For `C[C@H]1COc2c(N3CCN(C)CC3)c(F)cc3c(=O)c(C(=O)O)cn1c23`, the Potency entry in [1], in [2], in [3], in [4], in assay [5] and in assay [6] was “inactive” throughout. Moreover, the Potency entry in assay [7] and in assay [8] was “inactive” throughout.

Take `CCN(CC)Cc1ccc2cc(COC(=O)Nc3ccc(C(=O)NO)cc3)ccc2c1`: the Potency is 590 nM (active) in assay [1]; 332 nM (active) in assay [2]; 935 nM (active) in [3]; 662 nM (active) in assay [4]; 372 nM (active) in [5]; 418 nM (active) in assay [6]. For the same compound, the Potency in [7] is 372 nM (active); in [10], 372 nM (active); in [8] it was 264 nM (active); in assay [9], 935 nM (active).

For the compound `Cn1cnc(=N)c2[nH]cnc21`, the Potency in [1] was 93.5 nM (active); in [2], 93.5 nM (active); in assay [3] it was 166 nM (active); in [4], 105 nM (active); in assay [5] it was 132 nM (active); in [6], 132 nM (active). The Potency was 66.2 nM (active) in [7], 132 nM (active) in assay [10], 66.2 nM (active) in [8] and 209 nM (active) in [9].

Take `CCc1cnn2c(NCc3ccc[n+]([O-])c3)cc(N3CCCC[C@@H]3CCO)nc12`: the Potency in assay [1] was 20.9 nM (active); in [2], 16.6 nM (active); in [3] it was 16.6 nM (active); in assay [4], 29.6 nM (active); in assay [5], 23.5 nM (active); in assay [6], 14.8 nM (active). The Potency in [7] was 41.8 nM (active); in assay [10], 20.9 nM (active); in assay [8] it was 26.4 nM (active); in [9], 33.2 nM (active).

For the compound `C[N+](C)([O-])CCNc1ccc(NCC[N+](C)(C)[O-])c2c1C(=O)c1c(O)ccc(O)c1C2=O`, the Potency is 20900 nM (active) in assay [1] and 18700 nM (active) in [2]. Further, the Potency entry in assay [3], in [4] and in assay [5] was “inactive” throughout.

Take `O=C1NCCc2[nH]c(-c3ccncc3)cc21`: the Potency in [1] is 3720 nM (active); in assay [2], 2640 nM (active); in [3], 4180 nM (active); in assay [4], 4690 nM (active); in assay [5] it was 2350 nM (active); in assay [6], 5260 nM (active). Also, the Potency in assay [7] is 2090 nM (active); in [10] it was 8330 nM (active); in [8], 4690 nM (active); in [9] it was 5260 nM (active).

On to `CCOC(=O)N1CCN([N+]([O-])=NOc2ccc([N+](=O)[O-])cc2C#N)CC1`, for which the Potency in assay [1] is 1320 nM (active); in [2], 1320 nM (active); in assay [3], 2640 nM (active); in [4] it was 1180 nM (active); in assay [5], 590 nM (active); in assay [6] it was 526 nM (active). In assay [10], the Potency was 833 nM (active).

For orientation: viability means a read-out of living cells in per cent, often relative to untreated cells.
